Compounds with a hit are over-represented: about 4.5% of the library has one in this group of screens.
hgDAF12 agonist = hgDAF-12 agonism, primary luciferase screen | HEK293 GAL4-hgDAF12 UAS-luciferase reporter, agonist luminescence; normalized to butyrate control | activation, % at 6.8 µM | 1.8% of 370,000 active | AID 687014;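 active = activation above a cutoff set at the mean of all screened compounds plus 3 SD, cut at about 10% in these data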;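 also: 0% = DMSO wells and 100% = sodium butyrate wells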
ssDAF-12 act = activators of S. stercoralis DAF-12 nuclear receptor; HEK293 ssDAF-12/GRIP1 lit1-tk-luc reporter, luminescence; % of 3 µM dafachronic acid response; activation, % at 6.8 µM; 1% of 370,000 active;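 active = activation above the mean over all tested compounds plus 3 SD, cut at about 0.9% in these data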;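 also: 0% = DMSO-only wells and 100% = 3 µM delta7-dafachronic acid wells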
DAX1 inh-1 = inhibits human nuclear receptor DAX1; P51843; HEK293 Gal4-DAX1 luciferase reporter, luminescence; inhibition, % at 6.75 µM; 0.99% of 340,000 active; AID 504766;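 active = inhibition above the mean over all tested compounds plus 3 SD, cut at about 4.2% in these data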;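 also: 0% = DAX1-transfected cells with DMSO and 100% = empty-vector control cells with DMSO; inhibition shows as a rise in luminescence from relieved DAX1 repression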
Target sequence (P51843 207-470 limits assumed): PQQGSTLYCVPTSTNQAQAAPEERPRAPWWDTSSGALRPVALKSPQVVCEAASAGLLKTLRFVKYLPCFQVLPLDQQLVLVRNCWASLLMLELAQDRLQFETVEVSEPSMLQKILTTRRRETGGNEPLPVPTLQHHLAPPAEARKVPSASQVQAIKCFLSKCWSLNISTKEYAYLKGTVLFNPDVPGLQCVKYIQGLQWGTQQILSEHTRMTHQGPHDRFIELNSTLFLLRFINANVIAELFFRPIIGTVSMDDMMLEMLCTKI
DAX1 inh-2 = DAX1 (NR0B1) inhibition, primary screen; HEK293T StAR-luciferase reporter, SF-1/DAX-1 repression relief; 1.1% of 370,000 active; inhibition, % at 6.8 µM;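 active = inhibition above the mean over all tested compounds plus 3 SD, cut at about 3.6% in these data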;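 also: 0% = DAX-1 cells with DMSO and 100% = cells lacking DAX-1 with DMSO; higher inhibition means more luminescence from relief of DAX-1 repression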
FXN GAA850 act = frataxin GAA850 promoter activation. activation, % at 6 µM. 0.56% of 360,000 active. HEK293 lucGAA850 FXN promoter luciferase reporter, 24 h; percent of 10 µM SAHA response. AID 540364;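 active = activation above the average of all compounds screened plus 3 SD, cutoff fixed separately per campaign, cut at about 7.5% in these data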;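 also: 0% = DMSO wells and 100% = 10 µM SAHA wells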
hcDAF12 agonist = activators of H. contortus DAF-12 nuclear receptor; HEK293 hcDAF-12 lit1-tk-luc reporter, luminescence; 0% DMSO, 100% Δ7-dafachronic acid; activation, % at 6.8 µM; 1.4% of 370,000 active; AID 652067;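 active = activation above the mean of all tested compounds plus 3 SD, cut at about 5.5% in these data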;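 also: 100% = response to 3 µM Δ7-dafachronic acid high control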
Active calls of the source: *; · = not tested or not shown.

SMILES	hgDAF12 agonist	ssDAF-12 act	DAX1 inh-1	DAX1 inh-2	FXN GAA850 act	hcDAF12 agonist
O=C(NCc1ccc(F)cc1)c1ccc2c(=O)n3c(nc2c1)CCCCC3	-1	-1	5.0*	-1	-1	1
CC(=O)Nc1sc(N/N=C\c2ccccc2)nc1-c1cccs1	10	1.7*	1	0	1	6.2*
COc1ccc(/C=C/c2ccc3cccc(O)c3n2)c(OC)c1OC	-5	-1	-4	-1	8.9*	-2
CCN(CC)C(=O)CC[C@H]1CC[C@]2(CCCN(c3ccccc3)C2)O1	2	-1	·	-2	·	0
Fc1ccc(-c2cc(-c3nnc4sc(Cc5cccs5)nn34)[nH]n2)cc1	-3	-2	·	-1	·	-3
Cc1cccc(C(=O)OCC(=O)N2CCc3ccccc3C2)c1O	2	0	0	0	3	1
CCN(C[C@H]1N[C@@](C)(C(=O)OC)[C@H]2C(=O)N(Cc3ccccc3)C(=O)[C@@H]12)C(=O)c1ccc(C(C)(C)C)cc1	3	-1	-2	0	1	1
CCn1c(C)csc1=NC(=O)c1ccccc1	2	-1	0	1	-1	1
COC(=O)[C@]12C[C@H](CC(=O)NCCC(C)C)C(=O)N(CCc3ccc(OC)c(OC)c3)C1=C[C@H](COCc1ccccc1)O[C@@H]2C	-3	-1	·	0	·	-2
Cc1n[nH]c(C)c1S(=O)(=O)NCCc1ccccc1F	-3	-2	·	-1	·	-1
O=C(Nc1cnc2ccccn2c1=O)c1ccc(F)cc1	11*	0	3	1	5	1
Cc1[nH]c2ccccc2c1/C=N/NC(=O)CNC(=O)c1cccs1	0	-1	0	0	-1	0
CCn1c(SCc2ccccc2Cl)nc2ccccc21	6	-1	3	1	2	2
Nc1nc(-c2cc3ccccc3o2)cs1	9	0	5.2*	3	7	3
CNCCOc1ccc(Cl)c(Cl)c1	-3	-1	5.3*	0	1	-1
O=C(COC(=O)Cn1cnc2ccccc2c1=O)Nc1cc(Cl)ccc1[N+](=O)[O-]	0	1	0	0	2	5.6*
O=C(Nc1ccc(Cl)cc1)c1ccc2sc([C@@H]3O[C@H](CO)[C@@H](O)[C@H]3O)nc2c1	11*	0	·	2	2	4
COc1ccc(CCN2CC(C(=O)Nc3ccccc3F)CC2=O)cc1OC (stereo unspecified)	-1	0	4.6*	-1	2	-1
COc1ccc(C(=O)COC(=O)c2ccccc2O)c(OC)c1	12*	0	1	3.9*	4	2
Cn1c(N)c(-c2nc3cccnc3n2C)sc1=S	-1	-1	4.2*	0	1	0
c1ccc(-c2ccc(OCCCNC3CCCC3)cc2)cc1	-1	-1	·	0	1	0
Cc1nc2ccc(NC(=O)C3COc4ccccc4O3)cc2s1 (stereo unspecified)	12*	-1	2	2	4	3
O=C(NCC(c1ccco1)N1CCCC1)c1ccccc1Sc1ccc(C(F)(F)F)cc1[N+](=O)[O-] (stereo unspecified)	2	1.1*	0	0	-2	2
O=C(Cc1ccccc1)c1ccc(O)cc1	7	-1	1	2	4	1
Cc1ccc(NC(=O)CSc2ncccn2)cc1F	2	-2	5.7*	-1	3	-1
CCCCc1ccc(Nc2ncccc2C#N)cc1	8	1	1	1	4	5.8*
C#Cc1ccc([C@H]2C=C(C(=O)NC3CC3)O[C@@H](OCC)[C@@H]2CCCO)cc1	1	-1	3	0	-3	-1
O=C(Nc1ccc(C(=O)c2ccccc2)cc1)c1ccccc1	11*	-1	1	1	1	0
CC(C)(C)N(Cc1cn(Cc2ccccc2)nn1)S(=O)(=O)c1ccccc1Br	3	-1	·	0	·	-1
